The values below come from PubChem BioAssay.

Assay [1] is described as follows: binders of probe aFSTL3 on microarray, primary screen, stem cell growth factor project, biochemical, small-molecule microarray, fluorescence 635/667 (AID 1064).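 Also: measures binding of the biotinylated anti-FSTL3 antibody to printed compounds.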 The following applies: higher = more signal.
Assay [2] is described as follows: binders from COS7 lysate, DM2A8 probe, primary screen, torsin A project, cell lysate, small-molecule microarray, fluorescence 635/667 (AID 1065). The following applies: higher = more signal, COS7 lysate expressing mutant human TOR1A.
Assay [3] can be described thus: binders of probe aFGF2 on microarray, primary screen, stem cell growth factor project, biochemical, small-molecule microarray, fluorescence 635/667 (AID 1067).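 Also: measures binding of biotinylated aFGF2 protein to printed compounds on slides; z-score merges feature fluorescence and signal-to-noise across triplicate slides.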 The following applies: higher = more signal.
Assay [4] in a line: binders of probe aFGF10 on microarray, primary screen, stem cell growth factor project, biochemical, small-molecule microarray, fluorescence 635/667 (AID 1071).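 Also: score merges 667 nm spot intensity and signal to noise from triplicate slides.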 The following applies: higher = more signal.
Assay [5] deals with Neurogenic locus notch homolog protein 2 (Homo sapiens) (UniProt Q04721). In words: Notch2 binders on small-molecule microarrays, primary screen, biochemical, small-molecule microarray, 635 nm fluorescence, stem cell growth factors (AID 1073). The following applies: Notch2 binding, higher = more signal.
Assay [6] concerns the target Pro-neuregulin-1, membrane-bound isoform (Homo sapiens) (UniProt Q02297). The assay can be described thus: NRG1 binders on small-molecule microarrays, primary screen, psychiatric disease protein project, biochemical, small-molecule microarray, fluorescence 635/667 (AID 1075).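 Also: score combines 667 nm spot fluorescence with signal to noise.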 The following applies: NRG1 binding, 635 nm fluorescence, higher = more signal.
For assay [7], the system named is Neuregulin-1 EGF-like domain. The assay can be described thus: binders of neuregulin-1 EGF-like domain, primary screen, biochemical, small-molecule microarray, 635 nm fluorescence (AID 1081).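 Also: binding of the protein to compounds printed on small-molecule microarray slides.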 The following applies: small-molecule microarray binding, higher = more signal.
The nature of assay [8]: FRG1 promoter luciferase signal modulators, primary screen, FRG1 inhibition for FSHD, cell-based, C2C12 myotubes, firefly/Renilla luciferase, luminescence (AID 1084). The following applies: higher = more signal, called active from +8 up or from −8 down.
Assay [9] in a line: binders of probe aFST on microarray, primary screen, stem cell growth factor project, biochemical, small-molecule microarray, fluorescence 635/667 (AID 1086).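 Also: score merges 667 nm fluorescence with signal-to-noise of each printed compound spot.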 The following applies: higher = more signal.
The nature of assay [10]: binders of probe aHhip on microarray, primary screen, stem cell growth factor project, biochemical, small-molecule microarray, fluorescence 635/667 (AID 1087).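 Also: score merges spot fluorescence at 667nm with spot signal to noise ratio.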 The following applies: higher = more signal.
Assay [11] relates to PRMT1 (protein arginine N-methyltransferase 1). In words: PRMT1 binders on small-molecule microarrays, primary screen, biochemical, small-molecule microarray, 635 nm fluorescence (AID 1088).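 Also: binding of Prmt1 protein to compounds spotted on small-molecule microarray slides.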 The following applies: small-molecule microarray binding, higher = more signal.
Assay [12] can be described thus: yeast growth modulation, basal conditions, primary screen, YJM789 clinical isolate, OD600, 24 h (AID 1089).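 Also: growth of clinical yeast isolate S. cerevisiae YJM 789 seeded 1000 cells per well; test concentration not given here.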 The following applies: S. cerevisiae YJM789 growth, higher = more signal, called active from +8 up or from −8 down.
A short description of assay [13]: fission yeast growth modulation, primary screen, strain 972, OD600, 24 h, no modulator (AID 1090).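 Also: basal condition with compound alone and no growth modifier present; test concentration not given here.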 The following applies: S. pombe 972 growth, higher = more signal, called active from +8 up or from −8 down.
Assay [14] in a line: S. cerevisiae growth modulation with rapamycin, primary screen, strain BY4716, OD600, 96 h (AID 1091). Also: test concentration not given here. The following applies: higher = more signal, called active from +8 up or from −8 down.
For assay [15], the target named is Torsin-1A-interacting protein 2 (Homo sapiens) (UniProt Q8NFQ8). The assay can be described thus: LULL1 binders on small-molecule microarray, primary screen, cell lysate, human LULL1 lysate, 635/667 nm fluorescence (AID 1092).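 Also: score merges per-feature 667 nm fluorescence with signal-to-noise.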 The following applies: hLULL1 lysate binding, 635 nm fluorescence, higher = more signal.
A short description of assay [16]: E. coli growth modulation, two-sided OD650, primary screen, E. coli filamentation project, strain DRC41, 24 h (AID 1093).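 Also: MC1000 strain lacking acrAB efflux and sulA so SOS filamentation is blocked; test concentration not given here.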 The following applies: OD650, 24 h, higher = more signal, called active from +8 up or from −8 down.
Assay [17] can be described thus: small-molecule microarray binders of probe aLefty2, primary screen, biochemical, biotinylated probe, 635/667 nm fluorescence (AID 1094).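 Also: score merges spot fluorescence near 667 nm with spot signal-to-noise ratio.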 The following applies: higher = more signal.
Assay [18] deals with Noggin (protein binding on small-molecule microarray). The assay can be described thus: Noggin binders on small-molecule microarray, primary screen, biochemical, 635/667 nm fluorescence (AID 1095).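 Also: score merges 667 nm feature fluorescence with signal to noise over triplicate slides.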 The following applies: 635 nm fluorescence, higher = more signal.
For assay [19], the target named is Neurogenic locus notch homolog protein 3 (Homo sapiens) (UniProt Q9UM47). In words: NOTCH3 binders on small-molecule microarray, primary screen, biochemical, 635/667 nm fluorescence (AID 1096). The following applies: NOTCH3 binding, 635 nm fluorescence, higher = more signal.
A short description of assay [20]: small-molecule microarray binders of probe aEGFR, primary screen, biochemical, biotinylated probe, 635/667 nm fluorescence (AID 1097).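 Also: probe is a biotinylated anti-EGFR antibody binding compounds printed on slides; score combines fluorescence near 667 nm and signal to noise of each spot.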 The following applies: higher = more signal.

The source made the active and inactive calls.

Chain of Torsin-1A-interacting protein 2 (Homo sapiens) (Q8NFQ8 whole entry, looked up): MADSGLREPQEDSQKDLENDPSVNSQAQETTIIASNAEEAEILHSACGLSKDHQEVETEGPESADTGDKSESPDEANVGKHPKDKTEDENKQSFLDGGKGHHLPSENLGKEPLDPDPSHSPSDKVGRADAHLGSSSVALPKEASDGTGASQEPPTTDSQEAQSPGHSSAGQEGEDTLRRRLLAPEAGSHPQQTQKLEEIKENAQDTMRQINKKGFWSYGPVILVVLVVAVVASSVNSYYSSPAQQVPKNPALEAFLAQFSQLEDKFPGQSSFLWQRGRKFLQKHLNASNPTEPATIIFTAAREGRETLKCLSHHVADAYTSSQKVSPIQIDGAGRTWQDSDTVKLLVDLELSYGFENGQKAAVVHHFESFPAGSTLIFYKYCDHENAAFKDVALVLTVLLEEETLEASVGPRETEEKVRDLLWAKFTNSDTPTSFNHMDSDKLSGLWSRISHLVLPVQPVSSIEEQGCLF
Chain of Neurogenic locus notch homolog protein 2 (Homo sapiens) (Q04721 whole entry, looked up, canonical isoform): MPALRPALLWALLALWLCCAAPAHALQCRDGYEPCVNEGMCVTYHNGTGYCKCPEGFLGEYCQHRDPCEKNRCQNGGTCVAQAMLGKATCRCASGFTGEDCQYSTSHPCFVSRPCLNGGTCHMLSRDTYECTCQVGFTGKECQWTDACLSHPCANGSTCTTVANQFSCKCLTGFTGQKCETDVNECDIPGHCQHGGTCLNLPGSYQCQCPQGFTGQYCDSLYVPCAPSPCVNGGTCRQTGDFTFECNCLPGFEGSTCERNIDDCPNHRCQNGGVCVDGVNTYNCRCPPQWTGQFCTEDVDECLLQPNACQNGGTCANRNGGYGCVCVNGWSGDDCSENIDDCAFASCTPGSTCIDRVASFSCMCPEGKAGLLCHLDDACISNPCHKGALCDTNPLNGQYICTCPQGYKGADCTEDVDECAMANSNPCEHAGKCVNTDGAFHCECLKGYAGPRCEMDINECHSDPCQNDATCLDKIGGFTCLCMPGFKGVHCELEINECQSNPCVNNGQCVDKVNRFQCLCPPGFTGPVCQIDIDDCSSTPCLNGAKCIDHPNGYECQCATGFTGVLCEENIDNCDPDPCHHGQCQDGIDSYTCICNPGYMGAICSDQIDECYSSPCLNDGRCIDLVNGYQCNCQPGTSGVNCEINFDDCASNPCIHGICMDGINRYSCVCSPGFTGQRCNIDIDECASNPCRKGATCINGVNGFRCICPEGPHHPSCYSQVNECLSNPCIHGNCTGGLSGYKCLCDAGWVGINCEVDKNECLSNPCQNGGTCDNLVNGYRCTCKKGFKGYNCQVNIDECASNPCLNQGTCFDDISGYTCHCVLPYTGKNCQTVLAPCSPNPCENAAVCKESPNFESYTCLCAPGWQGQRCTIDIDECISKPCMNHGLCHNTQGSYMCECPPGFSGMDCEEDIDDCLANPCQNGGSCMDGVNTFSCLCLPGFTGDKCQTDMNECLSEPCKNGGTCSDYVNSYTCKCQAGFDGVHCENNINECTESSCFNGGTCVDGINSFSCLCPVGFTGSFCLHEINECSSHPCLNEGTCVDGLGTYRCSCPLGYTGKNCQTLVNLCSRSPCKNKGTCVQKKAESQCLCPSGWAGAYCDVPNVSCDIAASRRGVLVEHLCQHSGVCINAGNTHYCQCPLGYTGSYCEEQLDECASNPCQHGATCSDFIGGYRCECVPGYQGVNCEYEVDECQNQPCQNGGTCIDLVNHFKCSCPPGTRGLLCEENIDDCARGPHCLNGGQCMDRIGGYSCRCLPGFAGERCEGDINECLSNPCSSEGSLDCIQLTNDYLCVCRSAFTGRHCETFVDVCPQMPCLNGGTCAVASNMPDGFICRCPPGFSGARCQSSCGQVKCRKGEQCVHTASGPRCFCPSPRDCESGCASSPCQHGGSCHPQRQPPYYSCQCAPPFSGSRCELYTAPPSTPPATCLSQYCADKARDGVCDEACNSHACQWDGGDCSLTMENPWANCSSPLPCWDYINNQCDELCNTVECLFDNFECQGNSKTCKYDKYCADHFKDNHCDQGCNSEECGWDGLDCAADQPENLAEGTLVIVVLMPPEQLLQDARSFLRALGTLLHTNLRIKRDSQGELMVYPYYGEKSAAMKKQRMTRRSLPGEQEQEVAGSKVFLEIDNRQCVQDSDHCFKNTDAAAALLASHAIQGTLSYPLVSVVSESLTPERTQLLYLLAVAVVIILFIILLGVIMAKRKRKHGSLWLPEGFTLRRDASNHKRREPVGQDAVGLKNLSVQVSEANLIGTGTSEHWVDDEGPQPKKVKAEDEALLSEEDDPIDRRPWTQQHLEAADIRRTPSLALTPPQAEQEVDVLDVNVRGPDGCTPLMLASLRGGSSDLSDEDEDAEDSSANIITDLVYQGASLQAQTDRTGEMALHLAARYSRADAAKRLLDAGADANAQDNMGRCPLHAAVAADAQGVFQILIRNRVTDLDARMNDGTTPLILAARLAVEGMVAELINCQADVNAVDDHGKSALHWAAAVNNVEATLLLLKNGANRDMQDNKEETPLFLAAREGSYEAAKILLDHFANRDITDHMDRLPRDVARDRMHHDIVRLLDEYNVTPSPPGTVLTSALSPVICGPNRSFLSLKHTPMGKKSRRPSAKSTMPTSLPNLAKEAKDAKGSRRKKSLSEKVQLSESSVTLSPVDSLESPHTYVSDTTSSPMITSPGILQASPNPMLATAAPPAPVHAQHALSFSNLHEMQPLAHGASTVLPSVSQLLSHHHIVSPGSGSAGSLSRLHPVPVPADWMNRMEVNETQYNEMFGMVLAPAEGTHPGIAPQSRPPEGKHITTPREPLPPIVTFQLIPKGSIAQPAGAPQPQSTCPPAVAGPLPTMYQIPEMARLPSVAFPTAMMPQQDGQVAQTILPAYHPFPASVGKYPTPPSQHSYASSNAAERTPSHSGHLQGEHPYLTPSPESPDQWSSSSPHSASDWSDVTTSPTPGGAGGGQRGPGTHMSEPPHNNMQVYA
Chain of Pro-neuregulin-1, membrane-bound isoform (Homo sapiens) (Q02297 whole entry, looked up, the tested form may be a part, canonical isoform): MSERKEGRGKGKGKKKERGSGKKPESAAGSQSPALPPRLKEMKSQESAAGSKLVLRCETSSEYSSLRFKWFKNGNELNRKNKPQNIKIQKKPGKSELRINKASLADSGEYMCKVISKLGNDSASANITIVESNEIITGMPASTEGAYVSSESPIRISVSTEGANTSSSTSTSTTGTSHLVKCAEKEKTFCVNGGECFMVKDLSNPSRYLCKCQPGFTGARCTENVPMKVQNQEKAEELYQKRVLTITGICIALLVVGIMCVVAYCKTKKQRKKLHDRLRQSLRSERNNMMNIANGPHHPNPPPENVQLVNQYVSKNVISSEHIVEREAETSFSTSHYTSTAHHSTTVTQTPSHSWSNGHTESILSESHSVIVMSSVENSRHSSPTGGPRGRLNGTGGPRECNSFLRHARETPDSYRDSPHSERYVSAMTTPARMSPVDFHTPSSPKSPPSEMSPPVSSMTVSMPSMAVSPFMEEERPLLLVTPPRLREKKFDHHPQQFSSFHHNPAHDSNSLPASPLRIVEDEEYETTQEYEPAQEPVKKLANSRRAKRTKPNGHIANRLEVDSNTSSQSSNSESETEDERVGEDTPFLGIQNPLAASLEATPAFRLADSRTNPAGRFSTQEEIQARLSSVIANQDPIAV

For the compound `CC(C)[Si](C#C[Si](C(C)C)(C(C)C)C(C)C)(O[C@H](C)c1cn([C@H](C)c2ccccc2)nn1)C(C)C`, the composite z-score was -0.248 in assay [1]; 0.15 in assay [2]; -0.0402 in assay [3]; 0.357 in assay [4]; 0.814 in [5]; 0.3 in assay [6]. For the same compound, the composite z-score in assay [7] was 0.528; in [9], 0.25; in [10], -0.132; in assay [11] it was 1.18; in assay [15], 1.11; in [17], 0.0137. For the same compound, the composite z-score in assay [18] is 0.5; in assay [19] it was 0.987; in assay [20] it was -0.0525. Besides, the z-score is -1.64 (inactive) in assay [8]; -1.22 (inactive) in assay [12]; -2.35 (inactive) in assay [13]; -1.4 (inactive) in assay [14]; 0.723 (inactive) in assay [16].

With `COc1ccc([Si](C)(C)[C@@H]2[C@@H](CCn3cc([C@H](O)c4ccccc4)nn3)O[C@]3(C(=O)N(C)c4c(Br)cc(C)cc43)[C@H]2C)cc1`, the composite z-score in assay [1] is 0.114; in assay [2] it was 0.301; in assay [3], -0.116; in assay [4], -0.246; in assay [5], -0.802; in assay [6], -0.115. Besides, the composite z-score in assay [7] is -0.288; in assay [9], -0.43; in [10], 0.154; in [11], -0.0221; in assay [15], 0.215; in assay [17], -0.0295. The composite z-score in [18] is 0.0639; in assay [19], -0.707; in [20], 0.0089. Further, the z-score in assay [8] is -2.54 (inactive); in assay [12], -2.54 (inactive); in assay [13], -0.793 (inactive); in assay [14] it was 0.406 (inactive); in [16], 2.87 (inactive).

Turning to `C=CC[C@]1(C(=O)N(C)C)N=C(c2ccc(OCCCO)cc2)O[C@H]1c1ccccc1CN=[N+]=[N-]`, the composite z-score stood at 0.876 in assay [1]; 1.42 in assay [2]; 0.0188 in assay [3]; 0.548 in assay [4]; 1.38 in assay [5]; 1.66 in [6]. Also, the composite z-score in assay [7] came out at 1.15; in assay [9], 1.43; in assay [10] it was 0.184; in assay [11] it was 1.09; in [15], 3.01; in assay [17], 0.186. Also, the composite z-score in assay [18] came out at 0.0301; in assay [19], 0.893; in [20] it was 0.188. Also, the z-score in [8] was -2.15 (inactive); in assay [12] it was -1.01 (inactive); in assay [13] it was -1.1 (inactive); in assay [14], -1.52 (inactive); in [16], 1.39 (inactive).

In the case of `CC(C)C[C@@H]1NC(=O)[C@@H]2C[C@H](C(=O)NCCCCCNC(=O)CS)[C@H](c3cccc(OCCO)c3)N2C1=O`, the composite z-score in assay [1] is 0.0138; in [2], 1.55; in assay [3], -0.0332; in assay [4], 0.355; in assay [5], 0.947; in [6] it was 1.35. In addition, the composite z-score in [7] was 1.29; in [9], 0.35; in assay [10] it was -0.286; in [11], 1.55; in assay [15], 2.23; in assay [17] it was -0.0153. The composite z-score in [18] amounted to 1.44; in [19], 1.06; in assay [20], 0.133. The z-score in assay [8] is 0.152 (inactive); in [12], -1.66 (inactive); in assay [13], -0.926 (inactive); in assay [14] it was -0.565 (inactive); in assay [16], 2.24 (inactive).

Consider `NCCCCCCNC(=O)[C@@H]1C[C@@H]2C(=O)N[C@@H](Cc3ccccc3)C(=O)N2[C@@H]1c1ccc(O)cc1`, for which the composite z-score in [1] is 1.38; in [2], 0.757; in [3], -0.0715; in assay [4], -0.113; in assay [5], 0.179; in [6], 1.25. Moreover, the composite z-score in assay [7] is 1.33; in assay [9], 0.422; in assay [10], -0.265; in [11], 0.914; in assay [15], 1.36; in assay [17], 0.635. For the same compound, the composite z-score in assay [18] is 0.561; in assay [19], 0.164; in assay [20] it was -0.063. The z-score in assay [8] is 0.611 (inactive); in [12], -0.507 (inactive); in [13], -1.11 (inactive); in [14], -0.373 (inactive); in [16], 0.792 (inactive).
